From PubChem BioAssay AID2783 (National Center for Advancing Translational Sciences (NCATS), 2010)
Records with an inconclusive call do not appear. The call rests on the fitted dose curve; in most records, active means well fitted inhibition curve with a large enough effect in the polarisation, with a control signal flat (not every such curve was filed as active); inconclusive means small, poorly fitted or top-dose-only effect, or effect the other way, or a change in a side signal; inactive means no such curve, though single readings can be large or run the other way; the % refers to the polarisation.

What follows are compounds tested against Menin (Homo sapiens) (UniProt O00255) (assay: Confirmation of Inhibitors Targeting the Menin-MLL Interaction in MLL Related Leukemias: Competition With Fluorescein Labeled MLL-derived Peptide). Conditions: Fluorescence polarization, fluorescein-MLL peptide displacement from menin; series mostly up to 100 µM; activity change, negative = inhibition: at the top concentration.
Sequence of Menin (Homo sapiens) (O00255 whole entry, looked up): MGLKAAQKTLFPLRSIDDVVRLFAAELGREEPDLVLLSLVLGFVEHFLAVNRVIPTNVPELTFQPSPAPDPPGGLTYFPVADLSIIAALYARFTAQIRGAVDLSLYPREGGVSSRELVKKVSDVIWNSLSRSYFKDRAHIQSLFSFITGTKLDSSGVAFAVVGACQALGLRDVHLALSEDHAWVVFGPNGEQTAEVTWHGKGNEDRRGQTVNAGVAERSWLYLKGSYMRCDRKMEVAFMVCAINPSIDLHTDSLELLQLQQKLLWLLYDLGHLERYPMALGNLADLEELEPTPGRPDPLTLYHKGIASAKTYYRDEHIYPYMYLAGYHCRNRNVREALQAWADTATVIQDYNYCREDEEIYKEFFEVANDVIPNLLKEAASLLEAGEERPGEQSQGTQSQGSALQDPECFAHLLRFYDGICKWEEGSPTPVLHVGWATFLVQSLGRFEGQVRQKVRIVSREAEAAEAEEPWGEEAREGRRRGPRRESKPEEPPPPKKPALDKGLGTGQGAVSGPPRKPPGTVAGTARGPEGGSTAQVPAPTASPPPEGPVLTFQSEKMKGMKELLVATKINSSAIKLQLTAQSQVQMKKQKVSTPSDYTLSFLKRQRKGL
Text: qHTS Assay for Inhibitors Targeting the Menin-MLL Interaction in MLL Related Leukemias
NIH Chemical Genomics Center [NCGC]
NIH Molecular Libraries Probe Centers Network [MLPCN]
Assay Submitter (PI): Jolanta Grembecka, Tomasz Cierpicki, University of Virginia
Translocations of the MLL (Mixed Lineage Leukemia) gene are frequently found in human leukemias affecting both children and adults. Fusion of MLL to one of more than 60 genes results in generation of oncogenic proteins upregulating Hox genes, which are vital to blood cell development. Patients harboring fusion of the MLL gene suffer from aggressive leukemias and respond poorly to available therapies. All of the oncogenic fusion proteins have a preserved N-terminal fragment of MLL that has been identified to interact with menin. It has been recently discovered that association with menin is critical to the leukemogenic activity of the MLL fusion oncoproteins. Selective targeting of the menin-MLL interaction could provide an attractive therapeutic approach to develop novel drugs for MLL-related leukemias. Small molecules blocking the menin-MLL interaction should reverse the oncogenic potential of MLL fusion proteins.
We have developed and optimized a fluorescence polarization-based assay for the identification of Menin-MLL inhibitors. The assay was run employing two different MLL-derived peptides. The present assay uses a 12 amino acid peptide labeled with fluorescein at its N-terminus. This peptide consists of the menin high affinity binding motif from MLL and is potently bound by menin. Another peptide with a mutated sequence, labeled with Texas Red, was used in parallel as a less stringent screen for inhibitors.
The present assay was run to confirm the activity of hits from the primary screen.
The Menin protein, the MLL-wild type (w.t.) derived peptide (N-terminal 12 amino acids), the MLL-derived peptide labeled with Texas Red and the MLL-w.t. peptide labeled with Fluorescein were kindly supplied by laboratory of Dr. Jolanta Grembecka, University of Virginia. All protein and peptide solutions were stored in single use aliquots at -80C. The Eu3+ Cyrptate-conjugated mouse monoclonal antibody anti-6 Histidine (Eu3+-AB) and the Streptavidin-XL665 conjugate (XL665) were purchased from Cisbio International (Bedford, MA). All antibody and XL665 conjugate solution stocks were stored in single use aliquots at -20C. The Buffer components for all assays were purchased from Sigma-Aldrich (St. Louis, MO) and Invitrogen (Carlsbad, CA).
1. FP reaction buffer: 50 mM Tris-HCl pH 7.5, 50 mM NaCl, 1mM DTT.
Before use, 0.05% BSA is added.
2. Menin protein, MLL-w.t. labeled with fluorescein, MLL-mutant peptide labeled with texas red.
Stored in singe use aliquots at -80C.
3. MLL-w.t. unlabeled peptide as positive control: 10 uM final in FP buffer.
1. Prepare Menin at 200 nM, MLL-w.t.-fluorescein at 25 nM, and MLL-mutant-texas red at 50 nM mixture in FP buffer.
2. Prepare Menin at 200 nM, MLL-w.t.-fluorescein at 25 nM, MLL-mutant-texas red at 50 nM, and 10 uM MLL-w.t. unlabeled mixture in FP buffer.
3. Prepare MLL-w.t.-fluorescein at 25 nM and MLL-mutant-texas red at 50 nM mixture in FP buffer.
3. Dispense 4 ul per well of reagent in step 1 in columns 2, 4 - 48 in a black 1536 well plate, dispense 4 ul per well of reagents from steps 2 and 3 in columns 1 and 3 respectively. Incubate plate at ambient for 15 minutes.
4. Transfer 23 nl per well of compound to plate and incubate at ambient for 1 hr.
5. Read fluorescence polarization for each label using the PerkinElmer Envision.
Envision protocol for fluorescein: FITC FP Dual Enh Mirror, Excitation filter 480, Emission filter (1) P-pol 535, Emission filter (2) S-pol 535
Envision protocol for texas red: FP Dual Enh Mirror, Excitation filter 555, Emission filter (1) P-pol 632, Emission filter (2) S-pol 632
On the % scale 0 is the no-effect control and ±100 the full control effect.

Activity change, negative = inhibition, inactive:
CC1CCCCN1S(=O)(=O)c1ccc(C(=O)Nc2ccccc2-c2nc3ccccc3[nH]2)cc1 (stereo not given) 8.04% [at 288 µM]
COc1ccc(N(CC(=O)NC2CC3CCC2C3)S(=O)(=O)c2ccc(C)cc2)cc1OC (stereo not given) 8.09%
Cc1cc2ccccc2nc1SCC(=O)Nc1nc(-c2ccccc2)cs1 17.8% [at 288 µM]
O=C(/C=C/c1ccccc1)Nc1nnc(SCC(=O)c2ccc3ccccc3c2)s1 -0.0809%
COCCn1c(C)c(C)c2c(NCCc3ccccc3)ncnc21 -11.9%
CCCOc1ccc(C(=O)NNC(=S)NC(=O)c2cc(-c3ccc(Cl)cc3)nc3ccccc23)cc1 -3.33% [at 288 µM]
CCc1ccccc1NC(=O)COc1cccc(-n2cnnn2)c1 -4.06% [at 288 µM]
CCN1CCN(CC(=O)Nc2ccc(C(C)=O)cc2)CC1 -17.2%
COc1ccccc1CC(=O)Nc1ccc(-c2noc(COc3ccc(Br)cc3)n2)cc1 11.3%
Cc1cc2nc(-c3ccc(SCC(=O)Nc4ccc5c(c4)OCCO5)nc3)[nH]c2cc1C 43.2% [at 288 µM]
Cc1cccc(NC(=O)CSc2nc3ccc(NC(=O)CSc4nnnn4-c4ccccc4)cc3s2)c1C 36.8% [at 288 µM]
Cc1cnc(NC(=O)C2C(=O)c3ccccc3S(=O)(=O)N2C)s1 (stereo not given) 6.66% [at 288 µM]
Cn1c(=O)n(C)c2cc3[nH]cnc3cc21 3.61%
C=CCN(CC=C)S(=O)(=O)c1ccc(NC(=S)NC(=O)/C=C/c2cccc3ccccc23)cc1 -6.4%
O=c1cc(O)c2ccccc2n1Cc1ccccc1F -15.9%
CCCN(CCC)CCCNC(=O)c1cc2c(=O)[nH]c3ccccc3c2s1 -12%
CN1[C@H](CC(=O)c2ccccc2)CCC[C@H]1C[C@@H](O)c1ccccc1 -0.812% [at 288 µM]
O=C(NC1CCN(c2ncccn2)CC1)c1c(F)cccc1F -2.68% [at 288 µM]
CCc1ccc(NC(=O)CSc2nc(O)cc(=O)n2C2CCCC2)cc1 -11.7%
Cc1ccc(-c2cc(C(=O)Nc3cc(C)ccc3O)no2)cc1 -2.22%
N#CC1=C(N)OC2=C(C(=O)CC(c3ccco3)C2)C1c1ccc(OCc2c(F)cccc2Cl)cc1 (stereo not given) 35.6% [at 182 µM]
CCN(CCn1cccn1)Cc1ccccc1OCC(O)CN1CCc2ccccc2C1 (stereo not given) -28.7%
Cc1ccc(S(=O)(=O)c2cc(OC(=O)c3ccco3)ccc2OC(=O)c2ccco2)cc1 -3.07%
O=[N+]([O-])CC(c1ccccc1)P(=O)(c1ccccc1)c1ccccc1 (stereo not given) -4.21%
O=C(CS)Nc1ccc2ccccc2c1 -23%
CCOc1ccc2c(c1)C(NC(C)=O)C(=O)N2CCN1CCOCC1 (stereo not given) -25.5%
COc1cc(NC(=O)c2cccnc2)c(OC)cc1NC(=O)c1ccc(Br)cc1 2.22%
CCCNC(=O)c1ccc2c(=O)c(O)c(C)[nH]c2c1 -14.9%
O=S(=O)(Nc1cccc(-c2cn3cccnc3n2)c1)c1ccccc1 1.3% [at 288 µM]
Cc1ccc(NC(=O)C(C)N2C(=O)c3ccccc3C2=O)c(C)c1 (stereo not given) 3.78%
COc1ccc(CN2CCN(C(C)C(=O)N(C)Cc3cccc(F)c3)CC2)cc1OC (stereo not given) -2.91%
O=C(/C=C/c1ccccc1)c1cccs1 -28.1% [at 288 µM]
CN(C)C(CNc1ncnc2sc3c(c12)CCCCC3)c1ccco1 (stereo not given) -25.6%
CC(=O)O[C@H]1CSC[C@H]1NC(=O)c1ccccc1 -0.821%
CCC(=O)NC(=S)Nc1ccc(NC(=S)NC(=O)c2ccc(C)cc2)cc1 -10.6%
O=C(c1cc2c(=O)n3ccccc3nc2s1)N1CCOCC1 -2.44% [at 288 µM]
CN(C)CCCOc1ccc2c(c1)Sc1ccccc1CC2=O -23.1%
Cc1cccc(Nc2nnc(SCC(=O)NC(=O)Nc3ccc4c(c3)OCCO4)s2)c1 -16%
Cc1nn(-c2ccccc2)c2nc(N)c(C(N)=O)cc12 -7.72%
CCOC(=O)C1CCN(CC(O)COCc2ccccc2)CC1 (stereo not given) -2.6% [at 288 µM]
